In PubChem BioAssay AID1259313 (Sanford-Burnham Center for Chemical Genomics, 2017):
Among all 340,000 compounds or so, about 8,500 (2.5%) were called active. This excerpt belongs to a sample that is enriched for actives. Values without a mark were called inactive.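 The calls were made as follows: active = melting temperature shift of at least 10% of the positive control shift, at one fixed dose; inactive = the rest.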

What follows are molecules tested on Glutamate receptor ionotropic, NMDA 3A (GRIN3A) ligand-binding domain (assay: NR3A LBD thermal stabilization by compounds – biophysical, differential scanning fluorimetry, uHTS, primary screen (AID 1259313)). Settings: at 25 µM, stronger effect = higher value, 0% = protein alone, 100% = glycine-bound protein.
Work on `O=C(Nc1cccc(-c2cccc(Cl)c2)c1)C1CCN(C2CCC2)CC1` yielded a Tm shift relative to glycine control of -0.08%.
In the case of `CC(C)=CCCC1(C)C=Cc2c(ccc3c2[nH]c2cc(O)c(C)cc23)O1` (stereo unspecified), the Tm shift relative to glycine control is reported as 22.5% (active).
`CNc1ccc(SC#N)cc1` was tested, and the Tm shift relative to glycine control was -0.62%.
For `Cc1cc(C)c(-c2csc(NC(=O)CCCc3nc4ccccc4c(=O)[nH]3)n2)c(C)c1`, the Tm shift relative to glycine control was -5.38%.
For `CCOC(=O)c1ccc(NC(=O)CNC(=O)c2ccco2)cc1`, the Tm shift relative to glycine control was -0.36%.
In the case of `CCn1c(SCCC(C)C)nnc1-c1c[nH]c2ccccc12`, the Tm shift relative to glycine control is reported as -26.6%.
In the case of `COc1ccc(-n2nc(C(=O)NCC(=O)N3CCCCCC3)c3ccccc3c2=O)cc1Cl`, the Tm shift relative to glycine control is reported as -2.28%.
`O=C1CSC(c2ccc(Cl)cc2)N1` (stereo unspecified) showed a Tm shift relative to glycine control of 0.65%.
For `COc1cccc(/C=N/Nc2ncc(C(F)(F)F)cc2Cl)c1O`, the Tm shift relative to glycine control was 24.2% (active).
`Cc1cc(C)n2nc(C(=O)OC(C)C(=O)c3cc(C)c(C)cc3C)nc2n1` (stereo unspecified) was tested, and the Tm shift relative to glycine control was 1.24%.
With `CC(C)NC(=O)NC(=O)CSc1nnc(-c2ccccc2F)n1N` the Tm shift relative to glycine control was -0.64%.
Molecule `CCCn1c(=N)n(CC(=O)c2ccc(Cl)c(Cl)c2)c2ccccc21` has a Tm shift relative to glycine control of -6.05%.
In the case of `COc1cc(OC)c(C(=O)Nc2ccccc2-c2ccccc2)cc1OC`, the Tm shift relative to glycine control is reported as 11.5% (active).
In the case of `NS(=O)(=O)c1ccc(NC(=O)COC(=O)c2ccco2)cc1`, the Tm shift relative to glycine control is reported as -3.86%.
In the case of `CCOC(=O)CN(C)S(=O)(=O)c1ccc(-c2cc(C(=O)OC)sc2C(F)(F)F)cc1`, the Tm shift relative to glycine control is reported as -0.21%.
`COCCN(CCOC)S(=O)(=O)NC[C@H]1O[C@@H](n2cnc3c(N)ncnc32)[C@H](O)[C@@H]1O` showed a Tm shift relative to glycine control of -2.01%.
Work on `O=C(NCC1COc2ccccc2O1)C1(c2ccccc2)CCCC1` (stereo unspecified) yielded a Tm shift relative to glycine control of -1.37%.
`Cc1ccc(-n2cc3ccc([N+](=O)[O-])cc3n2)cc1` was tested, and the Tm shift relative to glycine control was 13.3% (active).
For `COc1cccc(/C=N/Nc2ccc(S(=O)(=O)Nc3ccccc3C(=O)O)cc2[N+](=O)[O-])c1O`, the Tm shift relative to glycine control was 22.4% (active).
With `Cc1ccc(NC(=O)CSc2nc(CSc3ccc(C)cc3)cc(=O)[nH]2)cc1` the Tm shift relative to glycine control was -30.2%.
For `Cc1ccc(CNC(=O)[C@@H](NC(=O)Cc2ccccc2)C(C)C)cc1`, the Tm shift relative to glycine control was -6.13%.
With `COCCNC(=S)N/N=C/c1c(C)[nH]c2ccccc12` the Tm shift relative to glycine control was -4.38%.
Work on `COC(=O)c1ccc(COc2cc([N+](=O)[O-])cc3cccnc23)cc1` yielded a Tm shift relative to glycine control of -1.16%.
`COc1ccc(Br)cc1CN(C)C(=O)C1CC(=O)N(C2CCCC2)C1` (stereo unspecified) was tested, and the Tm shift relative to glycine control was -0.58%.
Work on `Cc1ccc(S(=O)(=O)NNC(=O)Nc2cccc3ccccc23)cc1` yielded a Tm shift relative to glycine control of 1.46%.
`CC(C)(C)OC(=O)N1CCC(C(=O)NNC(=O)c2ccc(Cl)cc2Cl)CC1` gave a Tm shift relative to glycine control of -2.13%.
With `Cc1ccc(C(=O)NNC(=O)c2ccc3c(c2)OCCO3)cc1` the Tm shift relative to glycine control was 1.65%.
In the case of `CC(=O)Nc1ccc(C(=O)NNC(=O)CCCCC(=O)NNC(=O)c2ccc(NC(C)=O)cc2)cc1`, the Tm shift relative to glycine control is reported as -2.46%.
Molecule `C=CCNC(=S)N1CCc2[nH]c3ccccc3c2C1` has a Tm shift relative to glycine control of -15.2%.
`O=C(COC(=O)c1ccc(F)cc1)NCC1COc2ccccc2O1` (stereo unspecified) was tested, and the Tm shift relative to glycine control was 0.36%.
Work on `Cc1cccc(NC(=S)NC23CN4CN(CN(C4)C2)C3)c1` yielded a Tm shift relative to glycine control of -2.24%.
`O=C(CCCCCn1c(=S)[nH]c2cc3c(cc2c1=O)OCO3)N1CCN(c2ccc(F)cc2)CC1` was tested, and the Tm shift relative to glycine control was 11.6% (active).
`O=C(Nc1ccc(N2CCOCC2)cc1)c1cccc(S(=O)(=O)N2CCOCC2)c1` gave a Tm shift relative to glycine control of 1.57%.
Work on `COc1ccccc1C(=O)NC(=O)COC(=O)C1CC1` yielded a Tm shift relative to glycine control of -1.81%.
For `COc1cccc(CC2(CO)CCCN(Cc3ccc(OC(F)F)cc3)C2)c1` (stereo unspecified), the Tm shift relative to glycine control was 25.6% (active).
For `COc1ccc(NC(=O)/C(N=Nc2cccc(S(=O)(=O)Nc3ccc(SC(F)F)cc3)c2)=C(\C)O)cc1`, the Tm shift relative to glycine control was 28% (active).
`C#CCOCCOCCOCCNc1nc(N2CCN(C(=O)Cn3cc(CCO)nn3)CC2)nc(N2CCN(C(=O)Cn3cc(CCCN=C(N)N)nn3)CC2)n1` gave a Tm shift relative to glycine control of 0%.
Work on `O=C(Nc1ccc2oc(-c3ccccc3F)nc2c1)c1ccco1` yielded a Tm shift relative to glycine control of -4.92%.
In the case of `COc1ccc(/C(C)=N/NC(=O)c2ccc3nc[nH]c3c2)cc1`, the Tm shift relative to glycine control is reported as -1.41%.
`CN(CC(=O)Nc1ccc(Cl)cc1)CC(=O)Nc1cccc2ccccc12` gave a Tm shift relative to glycine control of -7.6%.
`Cc1ccn2cc(-c3nonc3C)cc2c1` gave a Tm shift relative to glycine control of -33.8%.
Work on `Cc1cc(-n2nc(C)cc2C)n2ncc(-c3ccccc3)c2n1` yielded a Tm shift relative to glycine control of 0.25%.
`CCCCN(CC)C(=S)Nc1ccc2nc3n(c(=O)c2c1)CCCCC3` was tested, and the Tm shift relative to glycine control was 11% (active).
For `CC(=O)Nc1ccc(NC(=O)c2ccc3c(c2)C(=O)N(c2ccccc2C)C3=O)cc1`, the Tm shift relative to glycine control was -0.29%.
Work on `CCSc1nnc(SCC(=O)NNC(=O)c2ccccc2F)s1` yielded a Tm shift relative to glycine control of 0.44%.
Work on `CCC/C(O)=C1\C(=O)CC(C)(C)CC1=Nc1ccccc1OC` yielded a Tm shift relative to glycine control of -0.4%.
